Results published in PubChem BioAssay (NCATS).
Inconclusive results are not listed. Values without a mark were called inactive. The source made the active and inactive calls. The call rests on the fitted dose curve; in most records, active means well fitted cell-killing curve with a large enough effect; inconclusive means small, poorly fitted or top-dose-only effect, or effect the other way; inactive means no such curve, though single readings can be large or run the other way.

Experiment: Viability qHTS for spleen associated tyrosine kinase inhibitor (SYKi) drug resistant MV4-11 cells (AID 1963824); further: nearly all actives have a fitted effect of over 35% in size
Conditions: SYKi-resistant MV4-11 viability, CellTiter-Glo, 72 h; series mostly up to 45 µM; viability, % of control: at the top concentration
Method in brief: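 SYK-inhibitor-resistant MV4-11 AML cells were seeded at 500 per well onto compound and cultured 72 hours (37 °C, 5% CO2). CellTiter-Glo was then added, and after 10 min at room temperature, luminescence gave viability.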
Potency means the concentration at half of the fitted maximal effect.

Row | Structure (SMILES) | Potency | viability, % of control
1 | CCC(C)C(=O)O[C@H]1CCC=C2C=C[C@H](C)[C@H](CC[C@@H](O)C[C@@H](O)CC(=O)O)[C@H]21 (some centres undefined) | 10 µM (active) | 
2 | COC(=O)N1CCC(n2ncc3c(N4CCOCC4)nc(-c4ccc(NC(=O)Nc5ccc(CO)cc5)cc4)nc32)CC1 | 0.0184 µM (active) | 
3 | CC(=O)OCC(=O)[C@@]12O[C@@H]1C[C@H]1[C@@H]3CC=C4C[C@@H](O)CC[C@]4(C)[C@H]3CC[C@@]12C | 18.4 µM (active) | 
4 | CO[C@H]1C[C@@H]2CC[C@@H](C)[C@@](O)(O2)C(=O)C(=O)N2CCCC[C@H]2C(=O)O[C@H]([C@H](C)C[C@@H]2CC[C@@H](OP(C)(C)=O)[C@H](OC)C2)CC(=O)[C@H](C)/C=C(\C)[C@@H](O)[C@@H](OC)C(=O)[C@H](C)C[C@H](C)/C=C/C=C/C=C/1C | 3.72 µM (active) | 
5 | CC[C@@H]1[C@H]2CCCCN3C(=O)C[C@H]([C@@H]4[C@H]1OC(=O)[C@H]4C)[C@@H]23 |  | 77.3%
6 | CNc1nc(Nc2ccc(C(=O)N3CCOCC3)cc2OC)nc2[nH]cc(Cl)c12 | 6.51 µM (active) | 
7 | COC(=O)/C=C/C=C/C(=O)OC1C=C2COC(=O)C2(O)C2(C)CCCC(C)(C)C12 (centres undefined) | 8.93 µM (active) | 
8 | C/C(=C/CCC(CO)C1CCC2(C)C3CCC4C(C)(C)C(OC5OC(CO)C(O)C(O)C5O)CC(O)C45CC35CCC12C)COC1OC(CO)C(O)C(O)C1O (centres undefined) |  | 72.5% [at 17.3 µM]
9 | C=C1[C@H](OC(C)=O)[C@H]2[C@@H](OC(C)=O)[C@](C)(OC(C)=O)C[C@]2(OC(C)=O)C(=O)[C@H](C)/C=C/C(C)(C)C(=O)[C@H](OC(=O)C(C)CC)[C@H]1OC(C)=O (some centres undefined) |  | 104% [at 17.3 µM]
